“And” between values parts separate entries of the source, which are not always exact repeats. Identical values can stand only once. The source holds several records for some structures; these can differ, active in one and inactive in another. The source made the active and inactive calls. The calls were made as follows: active = hit-call score of the fitted dose curve at least 0.9, where 1 is the maximum; inactive = score below 0.9.
Legend:
[1] = ATG_GLI_CIS: Attagene CIS-FACTORIAL HepG2 Assay for human Zinc Finger Protein GLI1 (AID 2282945); details: HepG2, Attagene cis-factorial reporter mRNA, GLI element; actives raise or lower the signal
How it was run: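 HepG2 cells transiently transfected with cis-promoter multiplexed reporter units report endogenous transcription factor activity. After 24 h chemical exposure, reporter mRNA was quantified by RT-PCR, 6-FAM labelling, HpaI digestion and capillary electrophoresis, with bidirectional fitting against DMSO.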

[2] = target: Bile acid receptor (Homo sapiens) (UniProt Q96RI1); test: ATG_IR1_CIS: Attagene CIS-FACTORIAL HepG2 Assay for human Nuclear Receptor Subfamily 1 Group H Member 4 (NR1H4), IR1 submotif (AID 2282946); details: IR1 reporter transcription, actives raise or lower the signal
How it was run: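 Transient MRTU transfection, HepG2; 24 h dosing; RNA → RT-PCR → 6-FAM primer extension → HpaI digest → capillary electrophoresis fluorescence. Gain/loss of signal fitted relative to DMSO.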

[3] = ATG_GRE_CIS: Attagene CIS-FACTORIAL HepG2 Assay for human Glucocorticoid Response Elements (GRE) (AID 2282947); details: HepG2 GRE cis-reporter, Attagene multiplex mRNA; actives raise or lower the signal
How it was run: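 Following 24 h chemical exposure of transiently transfected HepG2 cells, total RNA was reverse-transcribed and reporter cDNA amplified, fluorescently labelled and sized by capillary electrophoresis. Signal gain or loss was fitted relative to DMSO vehicle.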

[4] = ATG_ISRE_CIS: Attagene CIS-FACTORIAL HepG2 Assay for human Interferon Regulatory Factor 1 (IRF1) binding to an Interferon-Stimulated Response Element (ISRE) (AID 2282948); details: HepG2 ISRE cis-reporter (Attagene), mRNA transcription readout; actives raise or lower the signal
How it was run: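 Transiently transfected HepG2 cells carrying cis-element reporter units, dosed 24 hours. Reporter mRNA quantified by RT-PCR, fluorescent primer extension, HpaI digestion and capillary electrophoresis. Bidirectional fitting relative to DMSO.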

[5] = ATG_M_32_CIS: Attagene CIS-FACTORIAL HepG2 Assay for M32 Transcription Factor (Internal Marker) (AID 2282949); details: HepG2 Attagene cis-factorial M32 reporter, mRNA; actives raise or lower the signal;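 also: background control marker of the multiplexed CIS panel rather than a real target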
How it was run: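 Fluorescent capillary electrophoresis peaks of HpaI-digested, FAM-labelled RT-PCR reporter products give the signal. Source: transiently transfected human liver HepG2 cells, 24 h after chemical dosing; bidirectional fitting against DMSO.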

[6] = ATG_M_06_CIS: Attagene CIS-FACTORIAL HepG2 Assay for M06 Transcription Factor (Internal Marker) (AID 2282950); details: HepG2 Attagene CIS-FACTORIAL M06 internal marker reporter; actives raise or lower the signal
How it was run: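 Terse: HepG2, transient MRTU transfection (FuGene 6), 24 h dosing; total RNA, oligo(dT) RT, PCR, FAM label, HpaI cut, capillary electrophoresis; bidirectional fit vs DMSO baseline; background-control endpoint.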

[7] = target: Hypoxia-inducible factor 1-alpha (Homo sapiens) (UniProt Q16665); test: ATG_HIF1a_CIS: Attagene CIS-FACTORIAL HepG2 Assay for human Hypoxia Inducible Factor 1 (HIF1A) (AID 2282951); details: HepG2 Attagene cis-factorial HIF1a reporter transcription; actives raise or lower the signal
How it was run: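 HepG2, transient cis-reporter library, 24 h dosing. RNA → RT (oligo dT) → PCR → 6-FAM primer extension → HpaI → CE. Bidirectional curve fit vs DMSO.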

[8] = target: Hepatocyte nuclear factor 6 (Homo sapiens) (UniProt Q9UBC0); test: ATG_HNF6_CIS: Attagene CIS-FACTORIAL HepG2 Assay for human Hepatocyte Nuclear Factor 6 (HNF6) (AID 2282952); details: HepG2 Attagene cis-factorial HNF6 reporter transcription; actives raise or lower the signal
How it was run: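 HepG2 cells transiently transfected with cis-element-driven multiple reporter transcription units, dosed 24 h; reporter mRNA quantified by RT-PCR, FAM primer extension, HpaI digestion and capillary electrophoresis; bidirectional fit versus DMSO baseline.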

[9] = target: Heat shock factor protein 1 (Homo sapiens) (UniProt Q00613); test: ATG_HSE_CIS: Attagene CIS-FACTORIAL HepG2 Assay for human Heat Shock Transcription Factor 1 (HSE) (AID 2282953); details: HepG2 HSE cis-reporter, Attagene RNA transcription; actives raise or lower the signal
How it was run: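 Read-out: fluorescence of reporter-specific RT-PCR fragments separated by capillary electrophoresis. HepG2 carrying transfected cis-element reporter units; 24 h dosing; activity fitted in both directions relative to DMSO baseline.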

[10] = ATG_MRE_CIS: Attagene CIS-FACTORIAL HepG2 Assay for human Metal Responsive Element (MRE) (AID 2282954); details: HepG2 MRE cis-reporter transcription, Attagene multiplex; actives raise or lower the signal
How it was run: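 Step one: transfect HepG2 with cis-regulated reporter units. Step two: dose 24 h. Step three: isolate RNA, RT-PCR, 6-FAM label, HpaI digest, capillary electrophoresis. Fit bidirectionally to DMSO.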

Hepatocyte nuclear factor 6 (Homo sapiens), sequence (Q9UBC0 whole entry, looked up): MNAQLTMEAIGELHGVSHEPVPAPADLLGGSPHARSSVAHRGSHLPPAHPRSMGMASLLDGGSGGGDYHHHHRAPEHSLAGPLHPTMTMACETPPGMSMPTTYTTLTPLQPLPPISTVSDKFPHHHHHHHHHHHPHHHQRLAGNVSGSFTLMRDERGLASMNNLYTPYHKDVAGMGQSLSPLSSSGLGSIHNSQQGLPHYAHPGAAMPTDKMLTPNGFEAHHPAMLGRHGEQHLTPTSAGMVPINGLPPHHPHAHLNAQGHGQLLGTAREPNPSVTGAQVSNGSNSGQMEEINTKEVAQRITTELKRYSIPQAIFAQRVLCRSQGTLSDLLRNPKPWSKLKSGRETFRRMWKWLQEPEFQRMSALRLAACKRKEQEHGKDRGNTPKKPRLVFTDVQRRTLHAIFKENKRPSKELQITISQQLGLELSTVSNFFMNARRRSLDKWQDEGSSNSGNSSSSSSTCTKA
Heat shock factor protein 1 (Homo sapiens), sequence (Q00613 whole entry, looked up, the tested form may be a part): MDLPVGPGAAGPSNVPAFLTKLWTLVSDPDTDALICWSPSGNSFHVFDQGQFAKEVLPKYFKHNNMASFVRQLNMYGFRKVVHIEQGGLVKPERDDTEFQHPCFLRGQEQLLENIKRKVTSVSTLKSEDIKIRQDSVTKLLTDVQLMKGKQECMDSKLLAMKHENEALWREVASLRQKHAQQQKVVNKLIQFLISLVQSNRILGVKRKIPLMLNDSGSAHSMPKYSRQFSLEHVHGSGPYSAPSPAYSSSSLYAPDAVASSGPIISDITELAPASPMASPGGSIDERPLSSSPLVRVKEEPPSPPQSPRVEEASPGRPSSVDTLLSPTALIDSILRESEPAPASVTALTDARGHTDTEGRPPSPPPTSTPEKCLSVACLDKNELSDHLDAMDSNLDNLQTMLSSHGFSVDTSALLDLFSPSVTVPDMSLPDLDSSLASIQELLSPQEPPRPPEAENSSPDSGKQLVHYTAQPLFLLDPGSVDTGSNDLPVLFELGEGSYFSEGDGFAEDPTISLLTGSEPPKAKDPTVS
Bile acid receptor (Homo sapiens), sequence (Q96RI1 whole entry, looked up): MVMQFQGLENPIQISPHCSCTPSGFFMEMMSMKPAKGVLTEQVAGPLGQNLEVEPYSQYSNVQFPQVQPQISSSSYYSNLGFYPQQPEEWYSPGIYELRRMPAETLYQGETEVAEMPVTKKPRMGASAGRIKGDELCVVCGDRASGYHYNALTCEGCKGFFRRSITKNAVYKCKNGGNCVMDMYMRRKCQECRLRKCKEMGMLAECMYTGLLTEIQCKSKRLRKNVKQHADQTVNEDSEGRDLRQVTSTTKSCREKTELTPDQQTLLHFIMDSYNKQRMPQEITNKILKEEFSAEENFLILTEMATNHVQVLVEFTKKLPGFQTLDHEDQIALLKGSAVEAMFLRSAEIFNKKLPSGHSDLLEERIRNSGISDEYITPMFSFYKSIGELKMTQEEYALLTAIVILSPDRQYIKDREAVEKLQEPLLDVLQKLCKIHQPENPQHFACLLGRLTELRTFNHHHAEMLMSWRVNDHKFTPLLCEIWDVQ
Hypoxia-inducible factor 1-alpha (Homo sapiens), sequence (Q16665 whole entry, looked up): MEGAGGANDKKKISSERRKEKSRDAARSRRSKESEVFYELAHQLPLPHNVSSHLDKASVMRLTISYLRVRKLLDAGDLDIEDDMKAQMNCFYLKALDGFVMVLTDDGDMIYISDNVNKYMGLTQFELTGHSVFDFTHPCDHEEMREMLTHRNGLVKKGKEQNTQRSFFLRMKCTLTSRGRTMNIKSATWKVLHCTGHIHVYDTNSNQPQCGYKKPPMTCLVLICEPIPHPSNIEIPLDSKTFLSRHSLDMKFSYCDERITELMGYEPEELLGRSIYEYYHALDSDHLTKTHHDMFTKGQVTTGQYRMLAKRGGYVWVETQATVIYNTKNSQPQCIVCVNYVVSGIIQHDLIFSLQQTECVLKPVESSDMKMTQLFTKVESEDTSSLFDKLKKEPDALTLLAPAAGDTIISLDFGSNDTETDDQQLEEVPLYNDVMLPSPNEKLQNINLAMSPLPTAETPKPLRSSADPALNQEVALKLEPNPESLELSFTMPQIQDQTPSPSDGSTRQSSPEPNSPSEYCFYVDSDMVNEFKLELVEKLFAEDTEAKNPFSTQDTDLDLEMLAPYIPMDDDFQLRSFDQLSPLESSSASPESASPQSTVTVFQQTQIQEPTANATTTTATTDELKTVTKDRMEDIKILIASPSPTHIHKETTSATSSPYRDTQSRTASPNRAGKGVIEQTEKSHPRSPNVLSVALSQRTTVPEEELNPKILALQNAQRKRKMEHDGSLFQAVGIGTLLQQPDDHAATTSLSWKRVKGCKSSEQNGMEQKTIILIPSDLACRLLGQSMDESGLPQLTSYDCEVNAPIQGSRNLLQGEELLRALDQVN

Structure (SMILES)	outcome [1]	outcome [2]	outcome [3]	AC50 [4]	outcome [5]	outcome [6]	outcome [7]	outcome [8]	outcome [9]	outcome [10]	AC50 [3]	AC50 [6]	AC50 [7]	AC50 [8]	AC50 [9]	AC50 [10]	AC50 [1]	AC50 [2]	outcome [4]
OC(O)(C(F)C(O)(O)C(F)(F)F)C(F)(F)F	inactive	inactive	inactive	27.8 µM (active) and 9.44 µM (active)	inactive	inactive	inactive	inactive	inactive	inactive									
COc1cc(C(C)C)c2c(c1)S(=O)(=O)N(COc1cc(=O)n3cccc(OCCN4CCCCC4)c3n1)C2=O	inactive	inactive		5.08 µM (active)	inactive						4.22 µM (active)	12.3 µM (active)	5.04 µM (active)	13.9 µM (active)	2.75 µM (active)	9.28 µM (active)			
CCN(CC)C(=S)SSC(=S)N(CC)CC			inactive	81.3 µM (active)	inactive	inactive									111 µM (active)	148 µM (active)	153 µM (active)	67.8 µM (active)	
O=S(=O)(O)CCC(F)(F)C(F)(F)C(F)(F)C(F)(F)C(F)(F)C(F)(F)F	inactive	inactive	inactive		inactive	inactive	inactive	inactive	inactive	inactive									inactive
FC(F)C(F)(F)COCC1CO1 (stereo not drawn)	inactive	inactive	inactive		inactive	inactive	inactive	inactive	inactive	inactive									inactive
O=C(O)[C@H](O)[C@@H](O)C(=O)O	inactive	inactive	inactive		inactive	inactive		inactive	inactive	inactive									inactive
S=P(N1CC1)(N1CC1)N1CC1	inactive	inactive	inactive		inactive	inactive	inactive	inactive	inactive	inactive									inactive
C[Si](C)(C)C(F)(F)C(F)(F)C(F)(F)F	inactive	inactive	inactive		inactive	inactive	inactive	inactive	inactive	inactive									inactive
Cc1nc(-c2ccccn2)ncc1C(=O)Nn1cc(C)c2cc(F)ccc21	inactive	inactive	inactive		inactive	inactive		inactive	inactive	inactive			48 µM (active)						inactive
Nc1ccn([C@@H]2O[C@H](CO)[C@@H](O)[C@@H]2O)c(=O)n1	inactive	inactive	inactive		inactive	inactive	inactive	inactive	inactive	inactive									inactive
c1ccc2cc3ccccc3cc2c1	inactive	inactive	inactive		inactive	inactive	inactive	inactive		inactive									inactive
C[C@@H](Oc1ccc(CNC(=O)c2cccnc2Oc2ccc3c(c2)OCO3)c(F)c1)C(=O)O	inactive	inactive	inactive		inactive	inactive	inactive	inactive	inactive	inactive									inactive
O=S(=O)(O)c1ccc(N=Nc2c(O)ccc3cc(S(=O)(=O)O)ccc23)cc1	inactive	inactive	inactive		inactive	inactive	inactive	inactive	inactive	inactive									inactive
NC(=O)N(O)[C@@H]1COc2cc(OCc3ccccc3)ccc21	inactive	inactive	inactive		inactive	inactive	inactive	inactive	inactive	inactive									inactive
CC(C)CCCCCCOC(=O)C1CCCCC1C(=O)OCCCCCCC(C)C (stereo not drawn)	inactive	inactive	inactive		inactive	inactive	inactive	inactive		inactive									inactive
FC(F)=C(F)C(F)(F)C(F)(F)C(F)(F)C(F)(F)C(F)(F)C(F)(F)F	inactive	inactive	inactive		inactive	inactive	inactive	inactive	inactive	inactive									inactive
Cc1cccc(O)c1C	inactive	inactive	inactive		inactive	inactive	inactive	inactive	inactive	inactive								23.7 µM (active)	inactive
CCCOc1ccc(S(=O)(=O)N2CCN(CC)CC2)cc1-c1nc2c(CC)n(Cc3ccccn3)nc2c(=O)[nH]1	inactive		inactive	70 µM (active)	inactive	inactive		inactive	inactive				19.8 µM (active)			34.8 µM (active)		100 µM (active)	
NCC(F)(F)C(F)(F)C(F)(F)C(F)(F)F	inactive	inactive	inactive		inactive	inactive	inactive	inactive	inactive	inactive									inactive
O=C(Cl)C(F)(F)C(F)(F)C(F)(F)C(=O)Cl	inactive	inactive	inactive		inactive	inactive	inactive	inactive	inactive	inactive									inactive
Cc1nccn1-c1ccc(Sc2cccc(C3(C(N)=O)CCOCC3)c2)cc1	inactive			7.26 µM (active)	inactive	inactive	inactive		inactive		5.85 µM (active)			7.22 µM (active)		6.89 µM (active)		1.01 µM (active)	

Structure (SMILES)	outcome [1]	outcome [2]	outcome [3]	AC50 [4]	outcome [5]	outcome [6]	outcome [7]	outcome [8]	outcome [9]	outcome [10]	AC50 [3]	AC50 [6]	AC50 [7]	AC50 [8]	AC50 [9]	AC50 [10]	AC50 [1]	AC50 [2]	outcome [4]
OCCC(F)(F)C(F)(F)C(F)(F)C(F)(F)F	inactive	inactive	inactive		inactive	inactive	inactive	inactive	inactive	inactive									inactive
C=CCc1cc(S(=O)(=O)c2ccc(O)c(CC=C)c2)ccc1O	inactive		inactive		inactive	inactive	inactive	inactive							54.7 µM (active)	47 µM (active)		51.1 µM (active)	inactive
FC(F)(F)C(F)(F)C(F)(F)C(F)(F)C(F)(F)C(F)(F)I	inactive	inactive	inactive		inactive	inactive	inactive	inactive	inactive	inactive									inactive
FC(F)(F)COC(OCC(F)(F)F)OCC(F)(F)F	inactive	inactive	inactive		inactive	inactive	inactive	inactive	inactive	inactive									inactive
CCCCCOC(C)=O	inactive	inactive	inactive		inactive	inactive	inactive	inactive	inactive	inactive									inactive
O=C(O)c1cccc(C(=O)O)c1	inactive	inactive	inactive		inactive	inactive	inactive	inactive	inactive	inactive									inactive
COc1cc2c(c(OC)c1OC)-c1ccc(OC)c(=O)cc1[C@@H](NC(C)=O)CC2	inactive		inactive		inactive	inactive		inactive	inactive	inactive			0.619 µM (active)					0.0925 µM (active)	inactive
OCc1c[nH]c2ccccc12	inactive	inactive		27.1 µM (active) and 140 µM (active) and 32.2 µM (active)	inactive	inactive	inactive	inactive					2.91 µM (active) and 19.8 µM (active) and 1.45 µM (active)		176 µM (active) [middle of 5 runs]				inactive
CCCCCCCCCCCCCCCCOS(=O)(=O)O	inactive	inactive		22.8 µM (active)	inactive	inactive	inactive	inactive	inactive							25.4 µM (active)			
CCCCCCCCCC	inactive	inactive			inactive	inactive	inactive	inactive	inactive	inactive									inactive
CCCc1ccccc1	inactive		inactive		inactive	inactive		inactive	inactive	inactive			60.7 µM (active)						inactive
OC[C@H]1O[C@@](CO)(O[C@H]2O[C@H](CO)[C@@H](O)[C@H](O)[C@H]2O)[C@@H](O)[C@@H]1O	inactive	inactive			inactive	inactive	inactive	inactive	inactive	inactive									inactive
CCCCCCOC(=O)CC(CC(=O)OCCCCCC)(OC(=O)CCC)C(=O)OCCCCCC	inactive		inactive		inactive	inactive	inactive	inactive	inactive	inactive									inactive
O=C(O)c1ccc2c(c1)nc(C(=O)NC1CCN(C3CC3)CC1)n2Cc1cc(-c2ccc(Cl)s2)on1	inactive	inactive			inactive	inactive	inactive	inactive	inactive	inactive									inactive
CC(C)C(=O)Nc1ccc([N+](=O)[O-])c(C(F)(F)F)c1	inactive	inactive			inactive	inactive		inactive							167 µM (active)	100 µM (active)			inactive
CCc1cccc(CC)c1N	inactive		inactive		inactive	inactive	inactive	inactive	inactive	inactive									inactive
CC1(C)C(=O)N(Cl)C(=O)N1Cl	inactive		inactive		inactive	inactive	inactive	inactive	inactive	inactive									inactive
Cc1ncc([C@@H](CCCCCCc2ccc3c(n2)NCCC3)CC(=O)O)cn1	inactive	inactive			inactive	inactive	inactive	inactive	inactive	inactive									inactive
CCCCC(CC)C(=O)OCCOCCOCCOC(=O)C(CC)CCCC (stereo not drawn)	inactive		inactive		inactive	inactive	inactive	inactive	inactive	inactive									inactive
C[C@]12C=CC(=O)C=C1CC[C@H]1[C@@H]3C[C@@H](O)[C@](O)(C(=O)CO)[C@@]3(C)C[C@H](O)[C@@]12F	inactive				inactive	inactive	inactive	inactive	inactive	inactive	0.14 µM (active)								inactive

— PubChem BioAssay (EPA / NIEHS)
